For 8 molecules, outcome and AC50 results are on record in PubChem BioAssay (EPA / NIEHS).

Each structure is given as a SMILES string. Records with an inconclusive call do not appear. Where a structure was tested more than once in an assay, its records may differ in their call. The source made the active and inactive calls. The calls were made as follows, unless noted: active = hit-call score of the fitted dose curve at least 0.9, where 1 is the maximum; inactive = score below 0.9.

Assay [1] can be described thus: CCTE_Shafer_MEA_dev_active_electrodes_number: CCTE's Neural Network Formation Assay for Number of Active Electrodes, Shafer Lab (AID 2284040; active = hit-call score of the fitted dose curve at least 0.9, where 1 is the maximum;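 as to AC50: potency for loss of active electrodes versus DMSO so lower counts are hits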). The procedure, abridged:
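Rat cortical primary cultures, 1.5 x 10^5 cells/well, PEI-coated MEA, laminin drop. Continuous exposure DIV 0–12; full media/compound change DIV 5, 9. Readout: electrodes with mean firing ≥5 spikes/min; AUC across days; loss vs DMSO.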

A short description of assay [2]: CCTE_Shafer_MEA_dev_burst_rate: CCTE's Neural Network Formation Assay for Burst Rate, Shafer Lab (AID 2284042).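 As to AC50: potency for loss of burst rate below DMSO control.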 The procedure, abridged:
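Developmental network assay measuring how 12-day exposure of rat cortical neuron cultures alters bursting on extracellular MEA recordings. Values are AUC of well-mean burst rate across four recording days, relative to DMSO vehicle.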

The nature of assay [3]: CCTE_Shafer_MEA_dev_bursting_electrodes_number: CCTE's Neural Network Formation Assay for Number of Bursting Electrodes, Shafer Lab (AID 2284043; active = hit-call score of the fitted dose curve at least 0.9, where 1 is the maximum;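 as to AC50: potency is for loss of bursting electrodes relative to DMSO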). A digest of the protocol:
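Primary rat cortical neurons plated on 16-electrode MEA wells, exposed from day 0 with compound renewed at DIV 5 and 9. Electrodes bursting ≥1 burst per 2 min counted on days 5, 7, 9 and 12; trapezoidal AUC across days, fitted for loss versus DMSO.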

Assay [4] in a line: CCTE_Shafer_MEA_dev_per_burst_interspike_interval: CCTE's Neural Network Formation Assay for Burst Interspike Interval, Shafer Lab (AID 2284044).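 Also: mean spike spacing inside bursts as AUC over recordings on days 5 7 9 12.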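 As to AC50: potency for a decrease of within-burst interspike interval below DMSO level.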 The procedure, abridged:
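Spontaneous activity of maturing rat cortical networks is recorded on DIV 5, 7, 9 and 12 under chronic compound exposure beginning at plating. Endpoint: burst interspike interval well-mean, collapsed into trapezoidal AUC and fitted in the negative direction relative to DMSO.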

Assay [5] in a line: CCTE_Shafer_MEA_dev_burst_duration_mean: CCTE's Neural Network Formation Assay for Mean Burst Duration, Shafer Lab (AID 2284045).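 As to AC50: curve fitted for loss meaning shorter burst duration than DMSO.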 A digest of the protocol: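 Primary rat cortical neurons on 48-well 16-electrode MEA plates, exposed from day 0 with renewal at DIV 5 and 9; spontaneous activity recorded on days 5, 7, 9, 12. Well-mean burst duration across bursting electrodes, collapsed as trapezoidal AUC; DMSO baseline.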

A short description of assay [6]: CCTE_Shafer_MEA_dev_interburst_interval_mean: CCTE's Neural Network Formation Assay for Mean Interburst Interval, Shafer Lab (AID 2284046).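 Also: well-mean interburst interval of bursting electrodes as AUC over four recording days; curve fitted for decrease in interburst interval relative to DMSO.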 A digest of the protocol: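 Network formation assay in primary rat cortical cultures, exposed from DIV 0 to 12. Mean interburst interval per well, integrated as AUC over four recordings.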
The nature of assay [7]: CCTE_Shafer_MEA_dev_inter_network_spike_interval_mean: CCTE's Neural Network Formation Assay for Mean Inter-network Spike Interval, Shafer Lab (AID 2284047).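 As to AC50: potency for a decrease in mean inter-network spike interval below DMSO.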 A digest of the protocol:
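Compound was given at plating to primary rat cortical neurons and renewed with full medium changes on DIV 5 and 9. Extracellular activity was recorded on days 5, 7, 9, 12; AUC values were fitted for loss relative to DMSO control.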

Assay [8] can be described thus: CCTE_Shafer_MEA_dev_network_spike_number: CCTE's Neural Network Formation Assay for Number of Network Spikes, Shafer Lab (AID 2284048).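 As to AC50: fit as a loss of signal meaning fewer network spikes than DMSO.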 The procedure, abridged:
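Primary rat cortical neurons on PEI/laminin 48-well MEA plates, dosed from plating day 0 for 12 days, renewed at DIV 5 and 9. Network spike counts recorded DIV 5, 7, 9, 12, collapsed as trapezoidal AUC; DMSO baseline.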

Assay [9] can be described thus: CCTE_Shafer_MEA_dev_spike_duration_mean: CCTE's Neural Network Formation Assay for Mean Spike Duration, Shafer Lab (AID 2284051).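 Also: mean network spike duration pooled as area under curve over DIV 5 to 12 recordings.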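 As to AC50: potency for a decrease in mean network spike duration versus DMSO.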 A digest of the protocol:
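With DMSO as baseline, loss of mean network spike duration was scored from extracellular recordings of rat cortical neurons on MEA plates. Exposure spanned plating to DIV 12; the four recording days were collapsed into one AUC value.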

Assay [10] is described as follows: CCTE_Shafer_MEA_dev_network_spike_duration_std: CCTE's Neural Network Formation Assay for Standard Deviation of Network Spike Duration, Shafer Lab (AID 2284052).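 Also: area under curve of spike duration SD across recording days 5 to 12; hits are decreases in network spike duration SD versus DMSO vehicle.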 A digest of the protocol: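 Developing networks of rat cortical neurons were exposed over twelve days in vitro on 48-well MEA plates. Trapezoidal AUC of recordings (DIV 5–12) was analysed for signal loss relative to DMSO vehicle.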

Assay [11] in a line: CCTE_Shafer_MEA_dev_per_network_spike_spike_number_mean: CCTE's Neural Network Formation Assay for Mean Number of Spikes in a Network Spike, Shafer Lab (AID 2284053).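 As to AC50: fitted as decrease in spikes per network spike relative to DMSO.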 A digest of the protocol:
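First, rat cortical cells (1.5 x 10^5/well) were seeded onto MEA wells; second, dosing began at plating and was refreshed on DIV 5 and 9; finally, network-spike spike counts across DIV 5–12 were summarized as AUC.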

The nature of assay [12]: CCTE_Shafer_MEA_dev_per_network_spike_spike_percent: CCTE's Neural Network Formation Assay for Percent of Spikes in a Network Spike, Shafer Lab (AID 2284054). A digest of the protocol:
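Rat primary cortical neurons were grown on 48-well MEA plates (16 electrodes/well), exposed from plating day 0 through day 12, with treatment renewed on DIV 5 and 9. Percent of spikes within 0.05 s network-spike peaks was measured, summarised as AUC across days 5, 7, 9, 12.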

Assay [13] can be described thus: CCTE_Shafer_MEA_dev_AB: CCTE's Alamar Blue Assay for Cytotoxicity in the Neural Network Formation Assay, Shafer Lab (AID 2284083; active = hit-call score of the fitted dose curve at least 0.9, where 1 is the maximum;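 also: resazurin reduction fluorescence as viability of cultured neurons; twelve days of exposure from plating with re-dosing on DIV 5 and 9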). A digest of the protocol:
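Cytotoxicity companion to the developmental MEA: primary rat cortical neurons, 12-day exposure starting day 0, compound refreshed DIV 5 and 9; resazurin fluorescence, fitted against DMSO vehicle.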

Assay [14] in a line: CCTE_Shafer_MEA_dev_LDH: CCTE's Lactate Dehydrogenase Assay for Cytotoxicity in the Neural Network Formation Assay, Shafer Lab (AID 2284068; active = hit-call score of the fitted dose curve at least 0.9, where 1 is the maximum;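 also: exposure for twelve days from plating with re-dosing on DIV 5 and 9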). A digest of the protocol: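 Developing rat cortical networks on MEA plates are exposed to compound for 12 days from plating. LDH activity is measured spectrophotometrically, with DMSO as baseline.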
Assay [15] in a line: CCTE_Shafer_MEA_acute_AB: CCTE's Alamar Blue Assay for Cytotoxicity in the Neural Acute Assay, Shafer Lab (AID 2284069; active = hit-call score of the fitted dose curve at least 0.9, where 1 is the maximum;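 also: active compounds lower the viability signal compared with DMSO wells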). A digest of the protocol: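 Cytotoxicity endpoint for acute MEA exposures of primary rat cortical neurons on day 13 or 15. Resazurin reduction is read fluorescently at 544/590 nm, with DMSO as the negative-control baseline.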
The target in assay [16] is Estrogen receptor (Homo sapiens) (UniProt P03372). Nature of the assay: CCTE_Deisenroth_AIME_384WELL_LUC_Shift: CCTE's 384-well Estrogen Receptor Transactivation Assay with AIME metabolic competence data shift (ERTA luciferase; difference in metabolism positive and negative), Deisenroth Lab (AID 2284041).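 Also: shift is response with S9 minus without S9 so positive means metabolism raised ER signal.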 The procedure, abridged: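 Chemicals (0.002–200 uM, 10 points) pre-incubated 2 h with alginate-encapsulated induced male Sprague Dawley rat liver S9 or S9-free, then medium applied 24 h to VM7Luc4E2 cells; luciferase. Endpoint is per-concentration difference, S9-positive minus negative.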
Sequence of Estrogen receptor (Homo sapiens) (P03372 whole entry, looked up): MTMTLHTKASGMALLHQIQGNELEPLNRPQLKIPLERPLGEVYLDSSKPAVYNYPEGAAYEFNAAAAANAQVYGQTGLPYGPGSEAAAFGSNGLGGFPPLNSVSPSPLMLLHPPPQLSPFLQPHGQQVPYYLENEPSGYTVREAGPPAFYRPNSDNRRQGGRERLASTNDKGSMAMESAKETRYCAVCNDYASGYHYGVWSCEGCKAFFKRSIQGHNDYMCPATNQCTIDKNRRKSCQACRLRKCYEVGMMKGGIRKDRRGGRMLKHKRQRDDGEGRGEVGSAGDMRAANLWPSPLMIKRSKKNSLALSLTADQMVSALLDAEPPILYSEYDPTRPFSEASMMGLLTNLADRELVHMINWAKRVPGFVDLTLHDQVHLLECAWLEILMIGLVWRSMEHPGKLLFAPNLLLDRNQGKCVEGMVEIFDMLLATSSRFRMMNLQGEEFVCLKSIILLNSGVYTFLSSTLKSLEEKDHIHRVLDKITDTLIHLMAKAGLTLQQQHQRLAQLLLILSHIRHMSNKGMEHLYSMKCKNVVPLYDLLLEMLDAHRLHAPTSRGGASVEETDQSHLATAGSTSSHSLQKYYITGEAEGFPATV

Another assay deals with DIO2 (gene 1734). Nature of the assay: CCTE_GLTED_hDIO2: CCTE's human Deiodinase 2 (DIO2) Inhibition Assay, Great Lakes Toxicology and Ecology Division (GLTED) Lab (AID 2284050; active = hit-call score of the fitted dose curve at least 0.9, where 1 is the maximum). A digest of the protocol:
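In this cell-free test, chemicals are exposed to human deiodinase type 2 for 3 hours. Released iodide is determined spectrophotometrically via the Sandell-Kolthoff method, and signal loss relative to DMSO is fitted.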

With `O=CC(F)(F)C(F)(F)C(F)(F)F`, the call in assay [1], in assay [2], in assay [3], in [4], in [5] and in [6] was inactive. The outcome in [7], in assay [8], in assay [9], in assay [10], in [11] and in [12] was inactive. Besides, in [13], the result was inactive.

Take `CC(=O)Nc1ccc(O)cc1`: the molecule was classed as inactive in [1], in assay [2], in assay [3], in assay [4], in assay [5] and in assay [6]. In addition, the call in [7], in [8], in assay [9], in assay [10], in assay [11] and in [12] was inactive. For the same molecule, the outcome in assay [14], in assay [15] and in assay [13] was inactive. The AC50 in [3] is 0.0824 µM (active); in assay [5], 22.5 µM (active).

Consider `CC(C)c1c(C(=O)Nc2ccccc2)c(-c2ccccc2)c(-c2ccc(F)cc2)n1CC[C@@H](O)C[C@@H](O)CC(=O)O`, for which the concentration at half-maximal activity (AC50) in assay [1] was 0.00981 µM (active); in assay [2], 0.00894 µM (active); in assay [3] it was 0.00922 µM (active); in assay [4], 0.0255 µM (active); in [5] it was 0.0105 µM (active); in assay [6], 0.00832 µM (active). For the same molecule, the concentration at half-maximal activity (AC50) is 0.00722 µM (active) in assay [7]; 0.00574 µM (active) in [8]; 0.00474 µM (active) in assay [9]; 0.00268 µM (active) in assay [10]; 0.00816 µM (active) in assay [11]; 0.00821 µM (active) in [12]. The AC50 is 0.00148 µM (active) in assay [14] and 0.0258 µM (active) in assay [13].

As for `COc1cc([N+](=O)[O-])ccc1N`, the result in assay [16] was inactive.

Consider `Oc1c(Cl)cc(Cl)cc1Sc1cc(Cl)cc(Cl)c1O`, for which the result in assay [15] was inactive.

In the case of `C=CC(F)(F)C(F)(F)C(F)(F)C(F)(F)F`, the molecule was called inactive in assay [1], in assay [2], in assay [3], in assay [4], in assay [5] and in [6]. Further, the molecule was classed as inactive in [7], in [8], in [9], in [10], in [11] and in assay [12]. For the same molecule, the outcome in assay [13] was inactive.

With `OCC(F)(F)C(F)(F)C(F)(F)C(F)(F)C(F)(F)C(F)(F)C(F)(F)C(F)(F)C(F)(F)C(F)(F)C(F)(F)F`, the AC50 is 15 µM (active) in [1]; 6.73 µM (active) in [3]; 26.4 µM (active) in [6]; 6.13 µM (active) in [9]; 6.63 µM (active) in [11]; 9.08 µM (active) in [12]. Moreover, the results for the AC50 in [14] and in assay [13] were 9.45 µM (active) and 18.9 µM (active), respectively. The call in [1], in assay [2], in assay [3], in [4], in assay [5] and in assay [6] was inactive. The result in assay [7], in assay [8], in assay [9], in [10], in assay [11] and in assay [12] was inactive. For the same molecule, the result in assay [14] and in [13] was inactive.

Take `O=P(O)(O)CCC(F)(F)C(F)(F)C(F)(F)C(F)(F)C(F)(F)C(F)(F)C(F)(F)C(F)(F)F`: the AC50 in assay [1] is 4.18 µM (active); in assay [3], 2.39 µM (active); in assay [6] it was 8.6 µM (active); in [8], 4.29 µM (active); with DIO2 (gene 1734), 146 µM (active); in assay [9], 7.74 µM (active). Besides, the AC50 was 4.23 µM (active) in assay [11], 5.38 µM (active) in assay [12], 8.87 µM (active) in [14] and 8.79 µM (active) in [13]. Besides, the molecule was classed as inactive in assay [2], in assay [4], in [5], in assay [7] and in [10].
